Laboratory results taken from PubChem BioAssay AID1159580 (chemical genetic matrix, 2015).
Screen size: about 5,500 compounds; about 2,000 (36%) were called active. Inconclusive results (about 18%) are left out. Rule as the data show it: active = normalized growth mostly below about 0.91 (no sharp cut-off); inconclusive = no clear call, values can overlap the other calls; inactive = mostly above about 0.92. The list shows a part of the results.

Assay: chemical genetic growth profiling, strain panel (AID 1159580);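 also: tested at 20 µM; growth read once vehicle control cultures reached saturation at 30 °C; 1 = growth at the plate median or of vehicle wells; lower values mean less growth of the strain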
Details: growth OD

Measured: normalized growth

C=Cc1c2[nH]c(c1C)C=c1[nH]c(c(C)c1C=C)=CC1N=C(C=c3[nH]c(c(C)c3CCC(=O)O)=C2)C(CCC(=O)O)=C1C (configuration not stated)
inactive: S. cerevisiae deletion strains, locus YJR075W, strain HOC1, stronger effect = lower value 0.947 | S. cerevisiae deletion strains, locus YKL068W, stronger effect = lower value 1.06 | S. cerevisiae deletion strains, locus YKL160W, strain elf1, stronger effect = lower value 0.963 | S. cerevisiae deletion strains, locus YKL190W, strain CNB1, stronger effect = lower value 0.99 | S. cerevisiae deletion strains, locus YKR001C, strain vps1, stronger effect = lower value 0.953 | S. cerevisiae deletion strains, locus YKR026C, strain gcn3, stronger effect = lower value 1.06 | S. cerevisiae deletion strains, locus YKR091W, strain srl3, stronger effect = lower value 1 | S. cerevisiae deletion strains, locus YLL001W, strain dnm1, stronger effect = lower value 1.02 | S. cerevisiae deletion strains, locus YLL026W, stronger effect = lower value 1.02 | S. cerevisiae deletion strains, locus YLL041C, strain sdh2, stronger effect = lower value 1.02 | S. cerevisiae deletion strains, locus YLR027C, strain aat2, stronger effect = lower value 1 | S. cerevisiae deletion strains, locus YLR039C, strain RIC1, stronger effect = lower value 0.996 | S. cerevisiae deletion strains, locus YLR058C, strain SHM2, stronger effect = lower value 0.976 | S. cerevisiae deletion strains, locus YLR102C, strain apc9, stronger effect = lower value 0.992 | S. cerevisiae deletion strains, locus YLR113W, strain HOG1, stronger effect = lower value 1.05 | S. cerevisiae deletion strains, locus YLR221C, strain rsa3, stronger effect = lower value 0.975 | S. cerevisiae deletion strains, locus YLR258W, strain gsy2, stronger effect = lower value 1.02 | S. cerevisiae deletion strains, locus YLR262C, strain YPT6 (second series), stronger effect = lower value 1.07 | S. cerevisiae deletion strains, locus YLR262C, strain YPT6, stronger effect = lower value 0.976 | S. cerevisiae deletion strains, locus YLR268W, strain sec22, stronger effect = lower value 1.06 | S. cerevisiae deletion strains, locus YLR320W, strain mms22, stronger effect = lower value 0.996 | S. cerevisiae deletion strains, locus YLR330W, strain CHS5, stronger effect = lower value 0.99 | S. cerevisiae deletion strains, locus YLR342W, strain FKS1 (second series), stronger effect = lower value 0.993 | S. cerevisiae deletion strains, locus YLR342W, strain FKS1, stronger effect = lower value 1.03 | S. cerevisiae deletion strains, locus YLR357W, strain rsc2, stronger effect = lower value 1.05 | S. cerevisiae deletion strains, locus YLR370C, strain arc18, stronger effect = lower value 0.999 | S. cerevisiae deletion strains, locus YLR371W, strain rom2, stronger effect = lower value 0.949 | S. cerevisiae deletion strains, locus YLR384C, strain iki3, stronger effect = lower value 1.04 | S. cerevisiae deletion strains, locus YLR418C, strain cdc73, stronger effect = lower value 0.885 | S. cerevisiae deletion strains, locus YML016C, strain PPZ1, stronger effect = lower value 0.979 | S. cerevisiae deletion strains, locus YML032C, strain rad52, stronger effect = lower value 1.01 | S. cerevisiae deletion strains, locus YML120C, strain ndi1, stronger effect = lower value 1.01 | S. cerevisiae deletion strains, locus YML124C, strain tub3, stronger effect = lower value 0.987 | S. cerevisiae deletion strains, locus YMR058W, strain fet3, stronger effect = lower value 0.912 | S. cerevisiae deletion strains, locus YMR078C, strain ctf18, stronger effect = lower value 0.993 | S. cerevisiae deletion strains, locus YMR125W, strain sto1, stronger effect = lower value 1.06 | S. cerevisiae deletion strains, locus YMR129W, stronger effect = lower value 1.06 | S. cerevisiae deletion strains, locus YMR205C, strain PFK2, stronger effect = lower value 1.02 | S. cerevisiae deletion strains, locus YMR223W, strain ubp8, stronger effect = lower value 0.972 | S. cerevisiae deletion strains, locus YMR231W, strain pep5, stronger effect = lower value 1.02 | S. cerevisiae deletion strains, locus YMR263W, strain SAP30, stronger effect = lower value 0.982 | S. cerevisiae deletion strains, locus YMR307W, strain GAS1, stronger effect = lower value 0.909 | S. cerevisiae deletion strains, locus YNL067W, strain RPL9B, stronger effect = lower value 1 | S. cerevisiae deletion strains, locus YNL128W, strain TEP1, stronger effect = lower value 0.975 | S. cerevisiae deletion strains, locus YNL153C, strain GIM3, stronger effect = lower value 1 | S. cerevisiae deletion strains, locus YNL183C, strain NPR1, stronger effect = lower value 1.01 | S. cerevisiae deletion strains, locus YNL209W, strain ssb2, stronger effect = lower value 1.02 | S. cerevisiae deletion strains, locus YNL233W, strain BNI4, stronger effect = lower value 1.01 | S. cerevisiae deletion strains, locus YNL248C, strain rpa49, stronger effect = lower value 0.987 | S. cerevisiae deletion strains, locus YNL250W, strain rad50, stronger effect = lower value 1.02 | S. cerevisiae deletion strains, locus YNL271C, strain bni1, stronger effect = lower value 1.02 | S. cerevisiae deletion strains, locus YNL298W, strain CLA4, stronger effect = lower value 1 | S. cerevisiae deletion strains, locus YNL307C, strain MCK1, stronger effect = lower value 0.966 | S. cerevisiae deletion strains, locus YNL322C, strain KRE1 (second series), stronger effect = lower value 1.03 | S. cerevisiae deletion strains, locus YNL322C, strain KRE1, stronger effect = lower value 0.989 | S. cerevisiae deletion strains, locus YNR049C, strain mso1, stronger effect = lower value 1.01 | S. cerevisiae deletion strains, locus YNR052C, strain pop2, stronger effect = lower value 1 | S. cerevisiae deletion strains, locus YOL006C, strain TOP1, stronger effect = lower value 0.997 | S. cerevisiae deletion strains, locus YOL012C, strain htz1 0.933 | S. cerevisiae deletion strains, locus YOL147C, strain pex11, stronger effect = lower value 0.996 | S. cerevisiae deletion strains, locus YOR001W, strain rrp6, stronger effect = lower value 1.03 | S. cerevisiae deletion strains, locus YOR061W, strain CKA2, stronger effect = lower value 0.98 | S. cerevisiae deletion strains, locus YOR069W, strain VPS5, stronger effect = lower value 0.95 | S. cerevisiae deletion strains, locus YOR070C, strain gyp1, stronger effect = lower value 0.98 | S. cerevisiae deletion strains, locus YOR080W, strain dia2, stronger effect = lower value 1.01 | S. cerevisiae deletion strains, locus YOR083W, strain WHI5, stronger effect = lower value 0.951 | S. cerevisiae deletion strains, locus YOR106W, strain vam3, stronger effect = lower value 0.951 | S. cerevisiae deletion strains, locus YOR136W, strain idh2, stronger effect = lower value 0.982 | S. cerevisiae deletion strains, locus YOR144C, strain elg1, stronger effect = lower value 0.996 | S. cerevisiae deletion strains, locus YOR184W, strain ser1, stronger effect = lower value 0.964 | S. cerevisiae deletion strains, locus YOR231W, strain MKK1, stronger effect = lower value 1.05 | S. cerevisiae deletion strains, locus YOR265W, strain rbl2, stronger effect = lower value 1.01 | S. cerevisiae deletion strains, locus YOR270C, strain vph1, stronger effect = lower value 0.874 | S. cerevisiae deletion strains, locus YOR290C, strain snf2, stronger effect = lower value 0.997 | S. cerevisiae deletion strains, locus YOR316C, strain cot1, stronger effect = lower value 0.99 | S. cerevisiae deletion strains, locus YPL051W, strain arl3, stronger effect = lower value 0.949 | S. cerevisiae deletion strains, locus YPL055C, strain LGE1, stronger effect = lower value 0.903 | S. cerevisiae deletion strains, locus YPL078C, strain atp4, stronger effect = lower value 0.984 | S. cerevisiae deletion strains, locus YPL106C, strain sse1, stronger effect = lower value 0.982 | S. cerevisiae deletion strains, locus YPL240C, strain hsp82, stronger effect = lower value 0.994 | S. cerevisiae deletion strains, locus YPL241C, strain CIN2, stronger effect = lower value 0.994 | S. cerevisiae deletion strains, locus YPL256C, strain CLN2, stronger effect = lower value 1.1 | S. cerevisiae deletion strains, locus YPR119W, strain clb2, stronger effect = lower value 0.994 | S. cerevisiae deletion strains, locus YPR141C, strain kar3, stronger effect = lower value 1.01 | S. cerevisiae deletion strains, locus YPR163C, strain tif3, stronger effect = lower value 1 | S. cerevisiae deletion strains, locus YPR167C, strain met16, stronger effect = lower value 1 | S. cerevisiae deletion strains, strain wtn01, stronger effect = lower value 0.996 | S. cerevisiae strains, strain wild type, stronger effect = lower value 0.972
active: S. cerevisiae deletion strains, locus YKL009W, strain mrt4, stronger effect = lower value 0.791 | S. cerevisiae deletion strains, locus YKL085W, strain MDH1 (second series), stronger effect = lower value 1.19 [resistant] | S. cerevisiae deletion strains, locus YKL085W, strain MDH1, stronger effect = lower value 1.19 [resistant] | S. cerevisiae deletion strains, locus YNL071W, strain lat1, stronger effect = lower value 0.881
